Source: PubChem BioAssay
An excerpt weighted towards active compounds, which were near 2% of everything screened.
CHRM4 PAM = potentiates acetylcholine response at human M4 receptor. P08173. CHO-K1 hM4/Gqi5, Fluo-8 calcium fluorescence, ACh EC20; 0% = ACh EC20, 100% = maximal ACh. activation, % at 3 µM. 360,000 compounds, 0.4% hits. AID 624126;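 active = activation above its plate's cutoff, the mean activation of sample wells plus 3 SD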
Target sequence (P08173 whole entry, looked up): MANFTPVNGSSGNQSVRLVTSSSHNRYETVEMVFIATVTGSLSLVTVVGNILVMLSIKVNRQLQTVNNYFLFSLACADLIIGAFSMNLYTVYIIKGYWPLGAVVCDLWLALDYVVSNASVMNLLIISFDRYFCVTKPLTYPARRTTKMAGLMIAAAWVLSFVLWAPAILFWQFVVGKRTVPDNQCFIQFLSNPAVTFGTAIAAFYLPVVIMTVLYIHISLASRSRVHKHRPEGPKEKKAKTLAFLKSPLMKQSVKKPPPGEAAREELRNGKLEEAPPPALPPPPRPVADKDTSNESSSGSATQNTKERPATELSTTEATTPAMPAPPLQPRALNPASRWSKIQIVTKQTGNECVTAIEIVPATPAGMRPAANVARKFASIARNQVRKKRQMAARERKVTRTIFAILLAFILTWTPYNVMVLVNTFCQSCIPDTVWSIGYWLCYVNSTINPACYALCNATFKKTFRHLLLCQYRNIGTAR
CHO-K1 Ca antag = M1 antagonist counterscreen hit in parental CHO-K1 cells; inhibition, % at 3 µM; AID 602250; 360,000 compounds, 0.6% hits; ATP-induced calcium, Fluo-8 fluorescence;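 active = inhibition above a per-plate cutoff, the plate's mean sample inhibition plus 3 SD, cut at about 24% in these data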;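 note: 0% = DMSO plus EC80 ATP and 100% = DMSO alone without ATP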
CHO-K1 Ca ag = counter-screen for M1 agonists: effect in parental CHO-K1 cells. 360,000 compounds, 0.48% hits. activation, % at 3 µM. Fluo-8 calcium fluorescence; scaled to maximal ATP response, vehicle zero. AID 602248; in the data active = activation above about 15%;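 note: untransfected CHO-K1 host cells lacking M1 receptor as counterscreen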
CHRM4 antagonist = blocks acetylcholine activation of human M4 receptor | AID 624125 | CHO-hM4 cells, ACh EC80, Fluo-8 calcium fluorescence | inhibition, % at 3 µM | 360,000 compounds, 0.73% hits | P08173;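 active = inhibition above its plate's cutoff, the mean inhibition of sample wells plus 3 SD, cut at about 27% in these data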;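 note: 0% = acetylcholine EC80 with DMSO and 100% = DMSO without agonist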
CHO-K1 Ca PAM = nonselective activator or artifact in parental CHO-K1 calcium assay | AID 602247 | 360,000 compounds, 0.02% hits | activation, % at 3 µM | ATP EC20, Fluo-8 calcium fluorescence; 0% at ATP EC20, 100% at ATP max;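 active = activation above the run cutoff, the mean activation of all test compounds plus 3 SD, cut at about 40% in these data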;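 note: peak over basal fluorescence ratio in a 140 s read after ATP addition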
M4 ag = agonists of human muscarinic M4 receptor (CHRM4); P08173; CHO-K1 hM4/Gqi5, Fluo-8 calcium fluorescence; vehicle 0%, full acetylcholine response 100%; activation, % at 3 µM; 360,000 compounds, 0.14% hits; AID 624127;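 active = activation above the run mean over all test wells plus 3 SD, cut at about 32% in these data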;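 note: peak over basal fluorescence ratio per well then scaled between controls; 0% = DMSO wells and 100% = acetylcholine at EC100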
* hit, by the source's call; / = no result shown.

SMILES	CHRM4 PAM	CHO-K1 Ca antag	CHO-K1 Ca ag	CHRM4 antagonist	CHO-K1 Ca PAM	M4 ag
Cc1c(NC(=O)COC(=O)C2(c3ccc(F)cc3)CCCC2)c(=O)n(-c2ccccc2)n1C	-5	15	-1	9	-10	0
COc1cc(NCc2ccccc2)c2ncn(Cc3ccccc3)c2c1	36*	-7	3	-20	3	17
CN1CCN(C2CN(Cc3cn(Cc4ccc(Cl)cc4)nn3)S(=O)(=O)C2)CC1 (centres undefined)	4	-5	0	-16	7	1
Cc1cccc(Nc2nc3c(c(=O)n(C)c(=O)n3C)n2CC(O)CO)c1 (centres undefined)	1	25*	0	0	-7	1
COc1ccc2c(c1)c(C(C)=O)c(C)n2C	-5	3	19*	2	14	0
O=C(Cc1cccc(NC(=O)C2CCN(C(=O)C3CC3)CC2)c1)Nc1cccc(C(=O)N2CCCC2)c1	10	2	-1	5	-10	-2
CCN(C1CCS(=O)(=O)C1)S(=O)(=O)c1ccc(OC)c(OC)c1 (centres undefined)	23*	7	0	-8	-19	1
COc1ccc(CNC(=O)C2(CC3CC(c4ccccc4)=NO3)CCNCC2)cc1 (centres undefined)	-2	6	0	14	-15	5
Cn1c(-n2c(CCCN3C(=O)c4ccccc4C3=O)nc3ccccc3c2=O)nc2ccccc21	-1	-16	1	4	19	2
Cc1ccc(NC(=O)COC(=O)c2ccc3ncsc3c2)c(C)c1	7	8	0	0	-1	1
COC(=O)c1c(N)nc(C)n1-c1ccc(OC)cc1	-5	25*	0	19	-6	0
CCC(C)NC(=O)CNC(=O)c1nn(-c2ccc(OC)cc2OC)c(=O)c2ccccc12 (centres undefined)	11	-9	1	-26	17	1
O=C(NCc1cccc(Cl)c1)c1cc(COc2ccc3ncccc3c2)on1	-8	7	12	11	-2	17
CN(C)C=Nc1c(Br)cc(Br)c2nonc12	-1	17	18*	4	4	12
C/C(CC1CC2=C(CC1(C)C)C(C)(C)CCC2)=N\NC(N)=S (centres undefined)	43*	-2	1	5	-4	1
CCCCCCn1cc(CN2CC(N3CCN(CCN(C)C)CC3)CS2(=O)=O)nn1 (centres undefined)	2	-25	1	-7	20	1
Cc1ccccc1C(=O)NC(CC(C)C)C(=O)NCC(C)(C)N1CCOCC1 (centres undefined)	8	-11	2	3	14	0
CCc1ccc(OCCCCN(C)Cc2ccccc2)cc1	-16	12	1	30*	14	1
CN(C)C(=O)c1ccc(Cc2cn(C)c3ccccc23)nc1	4	-9	0	-7	12	1
Nc1ccccc1C(=O)N1CCc2ccccc21	3	-6	0	1	14	-1
COc1ccccc1N=C1NC(=O)/C(=C/c2ccc(N(C)C)cc2)S1	-14	29*	32*	14	0	22
O=c1c2ccccc2nnn1CSc1nnc(COc2ccc(Cl)cc2)n1Cc1ccco1	8	-4	1	-19	16	2
COc1ccc(C[C@@H]2OC3(C=CC(=O)C=C3)O[C@H]2Cc2ccc(OC)cc2)cc1	-9	2	1	76*	13	4
CCOC(=O)C1=C(C)OC(N)=C(C#N)C1c1cccc(C)c1 (centres undefined)	1	-11	4	0	28	1
NS(=O)(=O)c1ccc(NC(=O)c2ccc(S(=O)(=O)N3CCc4ccccc43)cc2)cc1	-4	-5	1	4	6	1
CCOc1ccc(CN2CCC(C(=O)N3CCN(c4ccccc4F)CC3)CC2)cc1OC	4	-7	1	-1	9	1
CC1CCN(CCCCOc2ccc(Br)cc2)CC1	-13	-3	1	11	-3	3
CCOC(=O)CSc1nc(-c2ccccc2)nc2ccc(F)cc12	28*	13	0	8	5	1
